{"source": "PubChem BioAssay (NCATS)", "note": "Records with an inconclusive call do not appear. The source made the active and inactive calls. Calls come from the whole dose curve; as a rule, active = well fitted inhibition curve with a large enough effect; inconclusive = small, poorly fitted or top-dose-only effect; inactive = flat fitted curve, though single readings scatter."}
{"assay": "BET inhibitor-based combinations targeting novel dependencies in MECOM-rearranged (r) AML: AML-191 cell line (AID 2202236; note: nearly all actives have a fitted effect of over 35% in size; note: potency is the fitted concentration of half-maximal effect;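 for viability (% of control): plate controls were vehicle wells for no effect and wells without cells for full effect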)", "conditions": "AML-191 viability, CellTiter-Glo luminescence, 48 h; series mostly up to 46 µM; viability (% of control): at the top concentration", "procedure,_shortened": "(§1)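 Here, 11-point titrations of each agent were applied to 500 seeded cells and incubated 48 hr; CellTiter-Glo signal, scaled against DMSO and empty wells, was integrated as AUC, then Z-scored within the individual line.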"}
{"molecule": "Cc1[nH]c(=O)c(C#N)cc1-c1ccncc1", "viability (% of control)": "98.2% (inactive)"}
{"molecule": "O=NN(CCCl)C(=O)NCCCl", "viability (% of control)": "101% (inactive)"}
{"molecule": "Cc1cc(O)c2c(c1)C(=O)c1cc(O)cc(O)c1C2=O", "Potency": "16.6 µM (active)"}
{"molecule": "CCc1ccc(/C=C2/SC(=S)NC2=O)cc1", "viability (% of control)": "97.2% (inactive)"}
{"molecule": "O=C(/C=C/c1ccc(O)cc1)c1ccc(O)cc1O", "Potency": "26.3 µM (active)"}
{"molecule": "O=c1c(O)c(-c2cc(O)c(O)c(O)c2)oc2cc(O)cc(O)c12", "viability (% of control)": "95.9% (inactive)"}
{"assay": "BET inhibitor-based combinations targeting novel dependencies in MECOM-rearranged (r) AML: AML-194 cell line (AID 2202237;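 note: plate controls were vehicle wells for no effect and wells without cells for full effect; nearly all actives have a fitted effect of over 40% in size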)", "conditions": "AML-194 (MECOM-r AML) viability, CellTiter-Glo, 48 h; series mostly up to 46 µM; viability (% of control): at the top concentration", "procedure,_shortened": "as §1"}
{"molecule": "Cc1[nH]c(=O)c(C#N)cc1-c1ccncc1", "viability (% of control)": "96.7% (inactive)"}
{"molecule": "O=NN(CCCl)C(=O)NCCCl", "viability (% of control)": "97.9% (inactive)"}
{"molecule": "CCc1ccc(/C=C2/SC(=S)NC2=O)cc1", "viability (% of control)": "92.9% (inactive)"}
{"molecule": "O=c1c(O)c(-c2cc(O)c(O)c(O)c2)oc2cc(O)cc(O)c12", "viability (% of control)": "100% (inactive)"}
